In PMC7862700, “An all-to-all approach to the identification of sequence-specific readers for epigenetic DNA modifications on cytosine” one finds binding signal data, which are given here for eight sequences.

Assay in all cases: DAPPL (digital affinity profiling via proximity ligation, sequencing); 10 mM Tris-HCl pH 7.5, 50 mM NaCl, 1 mM DTT, 4% glycerol, room temperature, 30 min; GST-TFs on glutathione beads, 16-mer random dsDNA library, 0.1% formaldehyde crosslink after washing; high values mean tight binding
Settings in all cases: protein: recombinant; tags: N-terminal GST; dsDNA, one strand shown

One assay deals with T1, FLI1 (Homo sapiens, UniProt Q01543 1-452).
T1 sequence: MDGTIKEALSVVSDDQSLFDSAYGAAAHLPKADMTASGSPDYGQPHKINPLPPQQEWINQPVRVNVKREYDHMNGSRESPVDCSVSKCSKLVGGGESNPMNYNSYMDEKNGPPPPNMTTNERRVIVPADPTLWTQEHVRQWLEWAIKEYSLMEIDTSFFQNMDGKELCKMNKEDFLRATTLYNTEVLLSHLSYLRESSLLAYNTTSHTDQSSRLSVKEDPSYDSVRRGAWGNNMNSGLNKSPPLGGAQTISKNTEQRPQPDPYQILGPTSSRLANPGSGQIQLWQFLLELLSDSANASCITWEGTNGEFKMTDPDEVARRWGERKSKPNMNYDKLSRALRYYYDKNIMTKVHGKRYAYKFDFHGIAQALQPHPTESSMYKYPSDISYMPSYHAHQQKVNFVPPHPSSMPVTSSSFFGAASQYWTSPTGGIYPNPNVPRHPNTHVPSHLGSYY
The procedure, abridged:
(§1)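 Yeast served to express human transcription factors as GST fusions, which were then captured on glutathione beads and labelled with DNA barcodes. Pooled with a tag-only sample, they were incubated with 200 nmole of a 16-mer random double-stranded DNA library for 30 min at room temperature in Tris/NaCl/DTT/glycerol buffer, washed, crosslinked with 0.1% formaldehyde, ligated by proximity, amplified by PCR and sequenced. Dividing each hexamer's read frequency for a factor by its frequency for the tag-only sample gives the binding signal.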

In a further assay the target is T2, ELK1 (Homo sapiens, UniProt P19419 1-428).
T2 sequence: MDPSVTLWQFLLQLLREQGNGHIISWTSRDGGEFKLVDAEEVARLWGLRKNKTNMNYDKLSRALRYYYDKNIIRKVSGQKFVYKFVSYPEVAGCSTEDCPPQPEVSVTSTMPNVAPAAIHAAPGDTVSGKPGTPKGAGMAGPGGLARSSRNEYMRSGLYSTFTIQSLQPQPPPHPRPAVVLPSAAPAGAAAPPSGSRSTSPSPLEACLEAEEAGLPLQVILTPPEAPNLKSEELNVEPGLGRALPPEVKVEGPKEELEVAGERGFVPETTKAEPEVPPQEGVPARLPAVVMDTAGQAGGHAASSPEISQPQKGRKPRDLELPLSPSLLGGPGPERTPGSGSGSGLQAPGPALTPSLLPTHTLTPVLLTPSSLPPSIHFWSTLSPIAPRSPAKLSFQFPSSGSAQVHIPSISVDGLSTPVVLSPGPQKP
A digest of the protocol:
as §1

The target in another assay is T3, GABPA (Homo sapiens, UniProt Q06546 1-454).
T3 sequence: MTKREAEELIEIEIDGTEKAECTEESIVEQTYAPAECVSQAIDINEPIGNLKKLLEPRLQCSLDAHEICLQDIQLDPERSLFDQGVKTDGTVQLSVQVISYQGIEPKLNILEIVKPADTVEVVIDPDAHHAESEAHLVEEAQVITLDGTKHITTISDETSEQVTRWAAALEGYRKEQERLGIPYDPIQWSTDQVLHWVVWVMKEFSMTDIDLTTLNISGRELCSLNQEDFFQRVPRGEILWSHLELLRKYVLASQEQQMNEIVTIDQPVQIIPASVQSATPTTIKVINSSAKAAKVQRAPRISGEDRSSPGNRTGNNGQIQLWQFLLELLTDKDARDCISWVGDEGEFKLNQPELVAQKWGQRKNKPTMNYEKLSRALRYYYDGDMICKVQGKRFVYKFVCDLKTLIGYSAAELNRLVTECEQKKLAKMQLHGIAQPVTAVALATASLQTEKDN
A digest of the protocol: as §1

Another assay concerns the target T4, ERG (Homo sapiens, UniProt P11308 1-479).
T4 sequence: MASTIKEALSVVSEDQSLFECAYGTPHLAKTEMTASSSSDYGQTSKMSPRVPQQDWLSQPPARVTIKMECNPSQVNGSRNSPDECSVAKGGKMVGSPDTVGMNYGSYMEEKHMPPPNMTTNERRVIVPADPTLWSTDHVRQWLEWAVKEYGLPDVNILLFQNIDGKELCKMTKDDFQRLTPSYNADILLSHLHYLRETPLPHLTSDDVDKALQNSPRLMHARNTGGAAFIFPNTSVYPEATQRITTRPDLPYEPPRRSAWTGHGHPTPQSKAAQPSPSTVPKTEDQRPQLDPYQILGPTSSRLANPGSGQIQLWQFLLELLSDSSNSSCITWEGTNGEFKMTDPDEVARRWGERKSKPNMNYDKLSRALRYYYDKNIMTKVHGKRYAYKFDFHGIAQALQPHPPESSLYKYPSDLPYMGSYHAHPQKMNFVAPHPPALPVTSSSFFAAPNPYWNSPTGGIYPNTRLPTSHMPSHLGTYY
A digest of the protocol: as §1

The target of a further assay is ELF1 (Homo sapiens, UniProt P32519 1-619). A digest of the protocol: as §1
Chain of ELF1 (P32519 whole entry): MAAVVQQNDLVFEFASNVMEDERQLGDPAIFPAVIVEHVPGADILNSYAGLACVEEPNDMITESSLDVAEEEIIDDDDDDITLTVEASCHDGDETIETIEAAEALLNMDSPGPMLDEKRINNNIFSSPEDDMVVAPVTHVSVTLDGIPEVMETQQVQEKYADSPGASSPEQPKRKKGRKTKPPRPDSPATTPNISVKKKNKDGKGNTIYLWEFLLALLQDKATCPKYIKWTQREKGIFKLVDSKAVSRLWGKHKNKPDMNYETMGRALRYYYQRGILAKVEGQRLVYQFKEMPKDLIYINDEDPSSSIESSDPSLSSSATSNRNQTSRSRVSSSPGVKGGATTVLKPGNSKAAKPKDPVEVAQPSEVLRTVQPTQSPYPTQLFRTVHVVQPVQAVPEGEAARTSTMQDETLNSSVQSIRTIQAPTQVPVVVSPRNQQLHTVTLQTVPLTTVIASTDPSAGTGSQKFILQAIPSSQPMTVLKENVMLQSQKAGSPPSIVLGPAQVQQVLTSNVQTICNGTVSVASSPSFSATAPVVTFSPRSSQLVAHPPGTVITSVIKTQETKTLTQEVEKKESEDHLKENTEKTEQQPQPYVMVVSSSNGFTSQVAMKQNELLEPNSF
The target in another assay is T5, EHF (Homo sapiens, UniProt Q9NZC4 1-300).
T5 sequence: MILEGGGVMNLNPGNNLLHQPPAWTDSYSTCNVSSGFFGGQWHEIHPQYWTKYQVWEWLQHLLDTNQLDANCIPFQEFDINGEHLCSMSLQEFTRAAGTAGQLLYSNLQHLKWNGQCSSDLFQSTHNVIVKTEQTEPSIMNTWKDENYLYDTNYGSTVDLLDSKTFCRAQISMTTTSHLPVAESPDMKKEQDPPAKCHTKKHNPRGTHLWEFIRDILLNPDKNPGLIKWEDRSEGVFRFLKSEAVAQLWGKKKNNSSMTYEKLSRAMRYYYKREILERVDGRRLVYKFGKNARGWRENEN
A digest of the protocol:
as §1

In another assay the target is SPI1 (Homo sapiens, UniProt P17947 1-270). A digest of the protocol: as §1
In a further assay the target is SPIB (Homo sapiens, UniProt Q01892 1-262). The procedure, abridged: as §1
Chain of SPIB (Q01892 whole entry): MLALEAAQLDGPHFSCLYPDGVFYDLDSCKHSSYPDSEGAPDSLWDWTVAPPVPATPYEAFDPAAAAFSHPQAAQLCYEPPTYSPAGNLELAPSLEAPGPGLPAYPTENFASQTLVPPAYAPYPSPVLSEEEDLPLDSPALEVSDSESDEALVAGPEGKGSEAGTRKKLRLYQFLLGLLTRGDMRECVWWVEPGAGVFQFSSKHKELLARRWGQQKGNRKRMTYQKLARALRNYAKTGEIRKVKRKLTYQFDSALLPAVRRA
For a further assay, the target named is T6, ELK3 (Homo sapiens, UniProt P41970 1-407).
T6 sequence: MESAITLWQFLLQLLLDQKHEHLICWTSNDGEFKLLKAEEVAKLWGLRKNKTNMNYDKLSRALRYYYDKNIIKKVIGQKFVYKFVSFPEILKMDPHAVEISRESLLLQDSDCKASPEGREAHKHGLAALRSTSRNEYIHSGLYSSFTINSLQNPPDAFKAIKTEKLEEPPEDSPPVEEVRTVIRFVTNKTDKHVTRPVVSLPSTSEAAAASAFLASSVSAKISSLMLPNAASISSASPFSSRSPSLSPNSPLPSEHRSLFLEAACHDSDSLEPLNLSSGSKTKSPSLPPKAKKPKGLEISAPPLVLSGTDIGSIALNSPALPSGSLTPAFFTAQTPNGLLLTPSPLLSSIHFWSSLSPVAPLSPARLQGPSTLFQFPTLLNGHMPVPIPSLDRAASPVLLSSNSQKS
A digest of the protocol:
as §1

For the sequence ATTACC, the binding signal with FLI1 was 1.22 fold enrichment (6-mer frequency, TF over GST control); in the assay with ELK1, 1.13 fold enrichment (6-mer frequency, TF over GST control); in the assay with GABPA it was 1.16 fold enrichment (6-mer frequency, TF over GST control); in the assay with ERG, 1.26 fold enrichment (6-mer frequency, TF over GST control); with ELF1 it was 1.23 fold enrichment (6-mer frequency, TF over GST control); with EHF, 1.4 fold enrichment (6-mer frequency, TF over GST control). Moreover, the binding signal with SPI1 was 1.16 fold enrichment (6-mer frequency, TF over GST control); in the assay with SPIB, 1.36 fold enrichment (6-mer frequency, TF over GST control); with ELK3 it was 1.26 fold enrichment (6-mer frequency, TF over GST control).
TAAGAA: the binding signal in the assay with FLI1 is 1.09 fold enrichment (6-mer frequency, TF over GST control); in the assay with ELK1, 1.1 fold enrichment (6-mer frequency, TF over GST control); in the assay with GABPA, 1.15 fold enrichment (6-mer frequency, TF over GST control); with ERG, 1.05 fold enrichment (6-mer frequency, TF over GST control); in the assay with ELF1 it was 1.04 fold enrichment (6-mer frequency, TF over GST control); with EHF it was 1.04 fold enrichment (6-mer frequency, TF over GST control). Moreover, the binding signal in the assay with SPI1 was 1.12 fold enrichment (6-mer frequency, TF over GST control); with SPIB it was 1.04 fold enrichment (6-mer frequency, TF over GST control); in the assay with ELK3, 1.15 fold enrichment (6-mer frequency, TF over GST control).
Consider GTTTCC, for which the binding signal with FLI1 was 2.66 fold enrichment (6-mer frequency, TF over GST control); with ELK1 it was 2.9 fold enrichment (6-mer frequency, TF over GST control); with GABPA, 2.56 fold enrichment (6-mer frequency, TF over GST control); in the assay with ERG, 3.43 fold enrichment (6-mer frequency, TF over GST control); with ELF1, 2.58 fold enrichment (6-mer frequency, TF over GST control); in the assay with EHF, 2.77 fold enrichment (6-mer frequency, TF over GST control). Also, the binding signal with SPI1 is 2.67 fold enrichment (6-mer frequency, TF over GST control); with SPIB, 2.84 fold enrichment (6-mer frequency, TF over GST control); with ELK3, 2.9 fold enrichment (6-mer frequency, TF over GST control).
As for TGACCG, the binding signal in the assay with FLI1 is 1.62 fold enrichment (6-mer frequency, TF over GST control); in the assay with ELK1 it was 1.48 fold enrichment (6-mer frequency, TF over GST control); with GABPA, 1.59 fold enrichment (6-mer frequency, TF over GST control); in the assay with ERG it was 1.55 fold enrichment (6-mer frequency, TF over GST control); with ELF1, 1.53 fold enrichment (6-mer frequency, TF over GST control); in the assay with EHF, 1.53 fold enrichment (6-mer frequency, TF over GST control). Also, the binding signal in the assay with SPI1 was 1.52 fold enrichment (6-mer frequency, TF over GST control); in the assay with SPIB it was 1.44 fold enrichment (6-mer frequency, TF over GST control); with ELK3, 1.47 fold enrichment (6-mer frequency, TF over GST control).
On to ACTATT, for which the binding signal was 1.29 fold enrichment (6-mer frequency, TF over GST control) with FLI1; 1.17 fold enrichment (6-mer frequency, TF over GST control) with ELK1; 1.33 fold enrichment (6-mer frequency, TF over GST control) in the assay with GABPA; 1.3 fold enrichment (6-mer frequency, TF over GST control) in the assay with ERG; 1.27 fold enrichment (6-mer frequency, TF over GST control) in the assay with ELF1; 1.3 fold enrichment (6-mer frequency, TF over GST control) with EHF. Besides, the binding signal in the assay with SPI1 is 1.22 fold enrichment (6-mer frequency, TF over GST control); with SPIB it was 1.26 fold enrichment (6-mer frequency, TF over GST control); in the assay with ELK3 it was 1.28 fold enrichment (6-mer frequency, TF over GST control).
In the case of TTACCC, the binding signal with FLI1 is 1.3 fold enrichment (6-mer frequency, TF over GST control); in the assay with ELK1 it was 1.44 fold enrichment (6-mer frequency, TF over GST control); in the assay with GABPA it was 1.3 fold enrichment (6-mer frequency, TF over GST control); in the assay with ERG, 1.34 fold enrichment (6-mer frequency, TF over GST control); with ELF1, 1.38 fold enrichment (6-mer frequency, TF over GST control); with EHF, 1.43 fold enrichment (6-mer frequency, TF over GST control). For the same sequence, the binding signal in the assay with SPI1 was 1.35 fold enrichment (6-mer frequency, TF over GST control); with SPIB, 1.45 fold enrichment (6-mer frequency, TF over GST control); in the assay with ELK3, 1.39 fold enrichment (6-mer frequency, TF over GST control).
As for TCTGCG, the binding signal in the assay with FLI1 was 1.12 fold enrichment (6-mer frequency, TF over GST control); with ELK1 it was 1.28 fold enrichment (6-mer frequency, TF over GST control); in the assay with GABPA, 1.27 fold enrichment (6-mer frequency, TF over GST control); in the assay with ERG, 1.18 fold enrichment (6-mer frequency, TF over GST control); with ELF1, 1.2 fold enrichment (6-mer frequency, TF over GST control); in the assay with EHF it was 1.23 fold enrichment (6-mer frequency, TF over GST control). In addition, the binding signal is 1.28 fold enrichment (6-mer frequency, TF over GST control) with SPI1; 1.23 fold enrichment (6-mer frequency, TF over GST control) with SPIB; 1.11 fold enrichment (6-mer frequency, TF over GST control) in the assay with ELK3.
Turning to CCCCAT, the binding signal in the assay with FLI1 was 1.37 fold enrichment (6-mer frequency, TF over GST control); with ELK1, 1.24 fold enrichment (6-mer frequency, TF over GST control); with GABPA, 1.26 fold enrichment (6-mer frequency, TF over GST control); with ERG, 1.34 fold enrichment (6-mer frequency, TF over GST control); with ELF1, 1.31 fold enrichment (6-mer frequency, TF over GST control); with EHF, 1.27 fold enrichment (6-mer frequency, TF over GST control). For the same sequence, the binding signal in the assay with SPI1 is 1.46 fold enrichment (6-mer frequency, TF over GST control); with SPIB, 1.18 fold enrichment (6-mer frequency, TF over GST control); in the assay with ELK3, 1.2 fold enrichment (6-mer frequency, TF over GST control).
